The text below walks through data of PubChem BioAssay.

In assay [1] the test system is Wnt5a (protein binding on small-molecule microarray). Nature of the assay: small molecules binding Wnt5a protein – biophysical, small-molecule microarray, 635/667 nm fluorescence, primary screen (AID 1142).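 Further: fluorescence read at 667 nm with signal to noise per printed feature.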 The note with it: 635 nm fluorescence, higher = more signal.
The nature of assay [2]: ATP-based viability of Huh7 replicon cells – cell-based, CellTiter-Glo luminescence, basal, 48 h, cytotoxicity control for HCV replication inhibitor project, primary screen (AID 1143).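 Further: Huh7 hepatoma cells carrying a hepatitis C replication reporter with no stimulus; test concentration not given here.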 The conditions noted are these: higher = more signal, called active from +8 up or from −8 down. (A replicon is a self-replicating genome or part of one, used to study replication in cells.)
The nature of assay [3]: basal CRE-LacZ reporter activity in PC12 – cell-based, unstimulated, primary screen (AID 1145). The conditions noted are these: no forskolin, luminescence, 4.5 h, higher = more signal, called active from +8 up or from −8 down.
A short description of assay [4]: forskolin-driven CRE-LacZ activity in PC12 – cell-based, CRE-LacZ reporter, forskolin-stimulated, primary screen (AID 1146).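 Further: PC12 cells with 6xCRE LacZ reporter stimulated by forskolin 10 µM; beta-galactosidase reporter signal reflecting CREB driven transcription.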 The conditions noted are these: luminescence, 4.5 h, higher = more signal, called active from +8 up or from −8 down.
Assay [5] deals with Streptavidin (Streptomyces avidinii) (UniProt P22629). In words: compounds binding control protein streptavidin – biophysical, small-molecule microarray, 635/667 nm fluorescence, artefact control for SMM compound annotation, primary screen (AID 1147).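 Further: signal reflects streptavidin binding to arrayed compounds as a control protein.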 The conditions noted are these: higher = more signal.
Sequence of Streptavidin (Streptomyces avidinii) (P22629 whole entry, looked up): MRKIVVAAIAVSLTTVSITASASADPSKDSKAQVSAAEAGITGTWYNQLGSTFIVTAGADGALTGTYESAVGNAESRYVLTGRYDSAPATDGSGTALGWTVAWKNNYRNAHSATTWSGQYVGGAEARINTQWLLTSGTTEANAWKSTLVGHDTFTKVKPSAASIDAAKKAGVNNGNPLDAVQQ
Assay [6] is described as follows: probe aInhba binding on compound microarray – biochemical, small-molecule microarray, 635/667 nm fluorescence, primary screen (AID 1148).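 Further: score merges 667nm spot fluorescence with signal-to-noise for antibody binding to printed compounds.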 The conditions noted are these: higher = more signal.
For assay [7], the target named is Torsin-1A (Homo sapiens) (UniProt O14656). In words: TOR1A wild-type binding on microarray – cell lysate, small-molecule microarray, lysate, 635/667 nm, primary screen (AID 1149). The conditions noted are these: COS7 hTOR1A-WT lysate, 635 nm fluorescence, higher = more signal.
Sequence of Torsin-1A (Homo sapiens) (O14656 whole entry, looked up): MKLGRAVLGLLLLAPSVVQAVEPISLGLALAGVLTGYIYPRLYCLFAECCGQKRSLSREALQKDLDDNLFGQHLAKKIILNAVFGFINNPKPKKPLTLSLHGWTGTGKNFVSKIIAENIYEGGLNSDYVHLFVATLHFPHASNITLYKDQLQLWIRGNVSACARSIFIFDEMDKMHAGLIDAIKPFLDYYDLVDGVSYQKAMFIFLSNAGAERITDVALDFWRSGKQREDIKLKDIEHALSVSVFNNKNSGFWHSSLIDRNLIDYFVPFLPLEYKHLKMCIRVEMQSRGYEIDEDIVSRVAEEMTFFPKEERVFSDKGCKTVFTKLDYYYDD
The target is the same in assay [8]. In words: torsin A mutant lysate binding on microarrays – cell lysate, small-molecule microarray, COS7 lysate, 635/667 nm fluorescence, primary screen (AID 1150).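 Further: score pools 667 nm emission and signal to noise measuring lysate protein binding.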 The note with it: COS7 hTOR1A mutant lysate, 635 nm fluorescence, higher = more signal.
Assay [9] has as its system Sonic hedgehog protein (Shh). In words: Sonic hedgehog microarray binding compounds – biochemical, small-molecule microarray, 635/667 nm fluorescence, primary screen (AID 1151).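 Further: Shh protein binding to compounds spotted on small-molecule microarray slides; score combines spot fluorescence intensity with signal-to-noise across triplicate slides.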 The conditions noted are these: 635 nm fluorescence, higher = more signal.
The nature of assay [10]: optical density shifts of acrAB sulA E. coli – strain DRC41, OD650, 48 h, E. coli filamentation inducer project, primary screen (AID 1152).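 Further: E. coli MC1000 strain DRC41 lacking acrAB efflux pump and sulA.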 The conditions noted are these: higher = more signal, called active from +8 up or from −8 down.
Assay [11] in a line: probe aLefty1 binding on compound microarray – biochemical, small-molecule microarray, 635/667 nm fluorescence, primary screen (AID 1153).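 Further: score merges spot fluorescence with signal-to-noise ratio from the scanned slide images.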 The conditions noted are these: higher = more signal.
The nature of assay [12]: plasmodial surface anion channel blockers, osmotic lysis – cell-based, P. falciparum Indochina, OD700, 1 h, primary screen (AID 1154). The note with it: P. falciparum Indochina infected RBC osmotic lysis, higher = more signal, called active from +8 up or from −8 down.
A short description of assay [13]: plasmodial surface anion channel blockers, osmotic lysis – cell-based, P. falciparum Indochina, OD700, 2 h, primary screen (AID 1155).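 Further: lysis reports solute entry through the parasite surface anion channel PSAC.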 The note with it: P. falciparum Indochina infected erythrocytes, higher = more signal, called active from +8 up or from −8 down.
Assay [14] is described as follows: changes in parasitized red cell lysis, either direction – P. falciparum Indochina, OD700, 3 h, PSAC antagonist project, primary screen (AID 1156). The note with it: P. falciparum-infected erythrocytes, osmotic lysis, higher = more signal, called active from +8 up or from −8 down.
Assay [15] is described as follows: plasmodial surface anion channel blockers, osmotic lysis – cell-based, P. falciparum Indochina, OD700, 18 h, primary screen (AID 1157). The note with it: P. falciparum Indochina infected erythrocytes, osmotic lysis OD700, 18 h; higher = more signal, called active from +8 up or from −8 down.
Assay [16] is described as follows: S6 kinase pathway phospho-S6 level changes – cell-based, A549, cytoblot, luminescence, serum-stimulated, primary screen (AID 1158).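 Further: serum-stimulated A549 lung adenocarcinoma cells; signal is phosphorylated S6 detected by cytoblot immunostaining with HRP secondary.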 The note with it: 5 h, higher = more signal.
The target of assay [17] is NADPH oxidase 2 (Homo sapiens) (UniProt P04839). In words: compounds shifting NOX2 Amplex Red fluorescence – cell-based, HEK293-NOX2, PMA-stimulated, NOX inhibitor project, primary screen (AID 1159). Further: test concentration not given here. The note with it: 45 min, higher = more signal, called active from +8 up or from −8 down.
Sequence of NADPH oxidase 2 (Homo sapiens) (P04839 whole entry, looked up): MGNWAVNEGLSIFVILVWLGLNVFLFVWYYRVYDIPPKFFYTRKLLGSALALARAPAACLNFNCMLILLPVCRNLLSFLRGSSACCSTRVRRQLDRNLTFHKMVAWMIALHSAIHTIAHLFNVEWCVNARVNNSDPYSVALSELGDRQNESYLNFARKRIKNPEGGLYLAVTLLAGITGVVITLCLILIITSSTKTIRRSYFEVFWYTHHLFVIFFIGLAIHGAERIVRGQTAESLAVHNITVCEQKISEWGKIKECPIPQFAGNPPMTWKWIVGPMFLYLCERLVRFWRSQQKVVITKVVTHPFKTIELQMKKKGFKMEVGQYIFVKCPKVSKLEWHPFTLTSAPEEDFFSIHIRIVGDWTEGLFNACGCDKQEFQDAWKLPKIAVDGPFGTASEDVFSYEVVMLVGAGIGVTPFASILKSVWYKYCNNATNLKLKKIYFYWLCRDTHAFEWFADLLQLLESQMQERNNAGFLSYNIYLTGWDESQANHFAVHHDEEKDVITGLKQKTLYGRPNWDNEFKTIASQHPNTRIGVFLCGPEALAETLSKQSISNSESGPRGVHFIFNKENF
Assay [18] deals with NADPH oxidase 4 (Homo sapiens) (UniProt Q9NPH5). In words: compounds shifting NOX4 Amplex Red fluorescence – cell-based, HEK293-NOX4, tetracycline-induced, NOX inhibitor project, primary screen (AID 1160). The note with it: HEK293-NOX4, Amplex Red H2O2 fluorescence, 45 min; higher = more signal, called active from +8 up or from −8 down.
Sequence of NADPH oxidase 4 (Homo sapiens) (Q9NPH5 whole entry, looked up): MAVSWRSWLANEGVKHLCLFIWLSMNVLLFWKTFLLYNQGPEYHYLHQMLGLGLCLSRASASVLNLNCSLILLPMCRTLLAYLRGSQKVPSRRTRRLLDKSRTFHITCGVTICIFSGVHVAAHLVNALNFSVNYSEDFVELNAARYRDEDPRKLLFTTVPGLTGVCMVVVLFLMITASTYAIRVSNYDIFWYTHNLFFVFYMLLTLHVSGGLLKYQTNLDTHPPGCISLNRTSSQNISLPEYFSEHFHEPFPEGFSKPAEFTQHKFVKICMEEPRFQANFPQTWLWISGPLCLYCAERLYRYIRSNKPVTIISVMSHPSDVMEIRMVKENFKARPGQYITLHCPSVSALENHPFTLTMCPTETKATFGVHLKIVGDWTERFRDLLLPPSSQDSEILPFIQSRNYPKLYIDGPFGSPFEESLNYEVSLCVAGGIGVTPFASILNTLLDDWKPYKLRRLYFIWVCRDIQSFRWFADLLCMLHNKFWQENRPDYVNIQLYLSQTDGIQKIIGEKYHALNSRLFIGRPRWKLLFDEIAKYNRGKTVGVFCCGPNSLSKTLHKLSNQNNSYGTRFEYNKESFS
In assay [19] the target is NADPH oxidase 5 (Homo sapiens) (UniProt Q96PH1). In words: compounds shifting NOX5 Amplex Red fluorescence – cell-based, HEK293-NOX5, NOX inhibitor project, primary screen (AID 1161). The note with it: HEK293-NOX5, ionomycin, 45 min, higher = more signal.
Sequence of NADPH oxidase 5 (Homo sapiens) (Q96PH1 whole entry, looked up): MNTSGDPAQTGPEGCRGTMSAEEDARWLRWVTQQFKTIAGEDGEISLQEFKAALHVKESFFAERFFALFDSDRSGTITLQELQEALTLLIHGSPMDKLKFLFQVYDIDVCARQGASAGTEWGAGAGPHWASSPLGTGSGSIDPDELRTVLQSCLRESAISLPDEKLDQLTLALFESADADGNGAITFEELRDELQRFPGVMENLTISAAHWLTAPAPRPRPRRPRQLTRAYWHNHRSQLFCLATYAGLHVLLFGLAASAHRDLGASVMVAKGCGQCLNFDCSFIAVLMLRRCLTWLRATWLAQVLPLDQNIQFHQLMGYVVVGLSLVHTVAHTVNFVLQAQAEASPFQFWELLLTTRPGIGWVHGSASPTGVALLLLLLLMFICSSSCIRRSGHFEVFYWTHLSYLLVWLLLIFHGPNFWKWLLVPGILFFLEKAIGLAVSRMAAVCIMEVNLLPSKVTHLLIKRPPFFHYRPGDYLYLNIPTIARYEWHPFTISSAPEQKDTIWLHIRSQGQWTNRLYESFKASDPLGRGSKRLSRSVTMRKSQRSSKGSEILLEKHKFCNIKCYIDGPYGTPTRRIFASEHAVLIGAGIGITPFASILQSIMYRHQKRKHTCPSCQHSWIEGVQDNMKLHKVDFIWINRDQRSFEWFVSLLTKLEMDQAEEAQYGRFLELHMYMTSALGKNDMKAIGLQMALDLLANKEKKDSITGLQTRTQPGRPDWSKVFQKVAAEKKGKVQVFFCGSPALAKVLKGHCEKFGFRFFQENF
Assay [20] in a line: compound effects on lung adenocarcinoma cell viability – A549, calcein-AM fluorescence, 48 h, basal, profiling panel (AID 1162). Further: test concentration not given here. The conditions noted are these: higher = more signal.

The source made the active and inactive calls.

Take `O=C1c2ccccc2C(=O)c2cc([C@H]3Oc4ccccc4S(=O)(=O)N4CCC[C@@H]34)ccc21`: the composite z-score in assay [1] was -0.0879; in assay [5], -0.615; in assay [6] it was -0.0079; in assay [7] it was -0.474; in [8] it was -0.122; in assay [9], -0.441. Besides, in assay [11], the composite z-score is -0.0625. The z-score in [2] was -4.31 (inactive); in assay [3], 4.29 (inactive); in assay [4], -1.21 (inactive); in assay [10], 3.11 (inactive); in [12] it was 8.47 (active); in assay [13], 0.452 (inactive). Moreover, the z-score in assay [14] was 0.544 (inactive); in [15], -1.29 (inactive); in [16] it was 1.1; in assay [17], 0.0288 (inactive); in assay [18], -1.18 (inactive); in assay [19], 0.489. In assay [20], the z-score is 0.326.
Turning to `[N-]=[N+]=Nc1ccccc1[C@H]1OC(c2ccc(OCCCO)cc2)=N[C@@]1(Cc1ccccc1)C(N)=O`, the composite z-score was 0.792 in [1]; 1.92 in [5]; 0.329 in assay [6]; 0.596 in assay [7]; 0.622 in assay [8]; 0.281 in assay [9]. Further, the composite z-score in assay [11] came out at 0.752. Moreover, the z-score in assay [2] is -3.44 (inactive); in assay [3], 0.862 (inactive); in [4], -1.89 (inactive); in assay [10], 1.99 (inactive); in [12] it was 31.6 (active); in [13], 28.4 (active). The z-score in assay [14] was 1.64 (inactive); in assay [15] it was 7.66 (inactive); in [16] it was 1.8; in assay [17] it was -1.71 (inactive); in assay [18] it was 0.363 (inactive); in assay [19] it was -0.45. Further, in assay [20], the z-score is -0.297.
`COc1ccc([Si](C)(C)[C@H]2[C@H](CC(=O)N(CCO)Cc3ccccc3)O[C@@]3(C(=O)N(Cc4cccc(N5C(=O)COc6ccccc65)c4)c4ccccc43)[C@@H]2C)cc1`: the composite z-score came to 0.223 in assay [1]; 0.224 in assay [5]; 0.0566 in [6]; 0.275 in assay [7]; 0.493 in assay [8]; 2.03 in assay [9]. This molecule also displayed a composite z-score in [11] of 0.0437. Besides, the z-score is -3.26 (inactive) in assay [2]; 2.61 (inactive) in assay [3]; -1.58 (inactive) in assay [4]; 2.01 (inactive) in assay [10]; 12.7 (active) in assay [12]; 2.77 (inactive) in assay [13]. The z-score in [14] is 0.144 (inactive); in assay [15], 1.28 (inactive); in assay [16], 0.721; in [17], 0.0235 (inactive); in assay [18], 0.789 (inactive); in assay [19], 2.17. The z-score in assay [20] is 0.0715.
As to `C=CCN1C(=O)[C@@]2(O[C@@H](CCO)[C@H]([Si](C)(C)c3ccc(OC)cc3)[C@H]2C)c2cc(N(C=O)c3ccccc3)ccc21`, the composite z-score in assay [1] was 0.125; in assay [5], -0.387; in [6] it was -0.0044; in assay [7], 0.0589; in [8], 0.0237; in assay [9], 0.207. The molecule further registered a composite z-score in assay [11] of -0.16. Besides, the z-score in assay [2] is -7.99 (inactive); in assay [3], 16.9 (active); in [4] it was -4.02 (inactive); in assay [10], 1.55 (inactive); in assay [12], 24 (active); in assay [13], 7.57 (inactive). For the same molecule, the z-score in assay [14] was -0.599 (inactive); in assay [15], 0.279 (inactive); in assay [16], 0.183; in assay [17] it was -0.477 (inactive); in assay [18], 0.638 (inactive); in assay [19], -0.174. Besides, in assay [20], the z-score is -3.16.
On to `COCCOC(=O)N1C(=O)[C@@]2(c3ccccc31)[C@H](C(=O)Nc1nc3ccccc3s1)[C@H]1C(=O)O[C@H](c3ccccc3)[C@H](c3ccccc3)N1[C@@H]2c1ccc(O)cc1`, for which the composite z-score in [1] was 0.418; in assay [5], 0.511; in [6], 0.263; in [7], 0.815; in assay [8], -0.06; in assay [9], 2.07. In [11], this molecule registered a composite z-score of 0.577. In addition, the z-score was -3.59 (inactive) in assay [2]; -0.199 (inactive) in [3]; -0.395 (inactive) in [4]; 2.37 (inactive) in assay [10]; 10.9 (active) in assay [12]; 5 (inactive) in [13]. Also, the z-score was 1.67 (inactive) in [14]; 2.06 (inactive) in assay [15]; 1.92 in assay [16]; -0.333 (inactive) in assay [17]; -0.395 (inactive) in assay [18]; 1.28 in [19]. Also, the z-score in assay [20] was 0.751.
